Reference: PubChem BioAssay (NCI)
“And” between values parts separate entries of the source, which are not always exact repeats. Equal values may be shown once. About 83,000 compounds went through this panel and 20% of them were active in at least one assay; those are over-represented in the sample as a whole.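 Growth was measured after 48 h exposure to one concentration of compound in 96-well plates. Values under 10 count as active.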 The source made the active and inactive calls.

What follows are compounds tested on EKVX NSCLC (assay: NCI-60 one-dose screen, 48 h (100 = growth as untreated, 0 = no growth, -100 = all killed)). Conditions: 10 µM unless noted.

SMILES	growth
CC(C)CNC(=O)c1ccccc1C(=O)NC1(C(=O)NCC(C)C)CCCC1	96.7% (inactive) and 109% (inactive)
Cn1c(=O)n(-c2ccc(C(C)(C)C#N)cc2)c2c3cc(-c4cnc5ccccc5c4)ccc3ncc21	7.47% (active) and 2.62% (active)
CN(C)c1ccc(C(Cc2ccc3ccccc3n2)Cc2ccc3ccccc3n2)cc1	49.2% (inactive) and 72.9% (inactive)
Cc1ccc(S(=O)(=O)Nc2ccc3cc([N+](=O)[O-])ccc3c2[N+](=O)[O-])cc1	86% (inactive) and 75.7% (inactive)
NS(=O)(=O)c1cc2c(cc1Cl)NC(C(Cl)Cl)NS2(=O)=O (centres undefined)	89.3% (inactive) and 110% (inactive)
Nc1ccccc1Nc1ccccc1	96.4% (inactive)
c1ccc2c(CC3=NCCN3)cccc2c1	113% (inactive) and 102% (inactive)
Clc1ccc(NC(Nc2ccc(Cl)cc2)C(Cl)(Cl)Cl)cc1	85.7% (inactive) and 99.3% (inactive)
CCOc1ccc2c(S(=O)(=O)O)cccc2c1[N+](=O)[O-]	99.2% (inactive) and 88.5% (inactive)
CCN(CC)CCCC(C)N(Cc1ccccc1)CC(O)c1ccc(Cl)cc1 (centres undefined)	106% (inactive) and 96.2% (inactive)
Cn1cnc([N+](=O)[O-])c1Sc1ncnc2nc[nH]c12	83.3% (inactive) and 109% (inactive)
Nc1nc2ncc(CNc3ccc(C(=O)N[C@@H](CCc4nn[nH]n4)C(=O)O)cc3)nc2c(=O)[nH]1	96.1% (inactive) and 106% (inactive)
Oc1c(Cl)cc(Cl)cc1Sc1cc(Cl)cc(Cl)c1O	50% (inactive) and 23.4% (inactive) and 89% (inactive)
O=S1(=O)CC(Br)C(Br)C1 (centres undefined)	93.9% (inactive)
CN(C)c1ccc2nc3ccc(N)cc3[n+](-c3ccccc3)c2c1	27.8% (inactive) and 12.6% (inactive)

What follows are compounds tested on SN12C renal in the same assay as above. Conditions: 10 µM unless noted.

SMILES	growth
COc1cc2c(c(OC)c1OC)-c1ccc(OC)c(=O)cc1[C@@H](NC(C)=O)CC2	35.3% (inactive) and 25.5% (inactive) and 46.8% (inactive)
CCN(CC)CCCC(CNc1ccnc2cc(Cl)ccc12)c1ccc(Cl)cc1 (centres undefined)	-3.18% (active) and 84.7% (inactive)
N#CCCOc1ccccc1	99.8% (inactive)
COc1ccc(/C(C#N)=C/c2ccccn2)cc1	101% (inactive) and 115% (inactive)
CCN(CC)C(=S)SSC(=S)N(CC)CC	78.9% (inactive) and 106% (inactive)
Nc1ccc(N=Nc2ccc(S(=O)(=O)O)cc2)cc1S(=O)(=O)O	105% (inactive) and 96.1% (inactive)
CCN(CC)CCOc1ccc2c(c1)C(=O)c1cc(OCCN(CC)CC)ccc1-2	73.2% (inactive) and 61.6% (inactive)
O=S(=O)(Nc1ccccc1)C1CCCCC1	94.9% (inactive) and 120% (inactive)
CCNC(=O)Nc1ccc(-c2nc3c(c(N4CCOC[C@@H]4C)n2)CCN(C2COC2)C3)cc1	36.1% (inactive) and 14.7% (inactive)
CC(C)Cc1ccc(C(C)C(=O)NCc2ccc(Cn3c(=O)sn(CCCCl)c3=O)cc2)cc1 (centres undefined)	98.7% (inactive) and -60.5% (active)
OCc1ccccn1	97.4% (inactive)
Nc1ncnc2c1ncn2C1CC(O)C(CO)O1 (centres undefined)	105% (inactive) and 104% (inactive)
CCCCCCCCCCCCCCCc1cc(O)ccc1N	51.2% (inactive) and 62.2% (inactive)
CCN(CC)C(=O)c1cccnc1	106% (inactive)
Oc1nc(NCCc2ccccc2)sc1/C=C1\C=Nc2ncccc21	33.5% (inactive) and 15.9% (inactive)
COc1cc2nc(N3CCN(C(=O)C4COc5ccccc5O4)CC3)nc(N)c2cc1OC (centres undefined)	88.1% (inactive) and 83% (inactive) and 99.7% (inactive)
c1ccc2cc(C[n+]3ccn(Cc4ccc5ccccc5n4)c3)ccc2c1	2.29% (active) and 11.9% (inactive)
COc1ccc(Cn2c(NCCN=C(N)N)nc(=O)n(Cc3ccc(F)cc3)c2=O)cc1	91.4% (inactive) and 68.8% (inactive)
O=C(N/N=C/c1cccc2ccccc12)C1CC1	104% (inactive) and 88.6% (inactive)
